{"source": "PubChem BioAssay (EPA / NIEHS)", "note": "Where “and” joins values, the source holds several entries; their conditions need not be identical. Identical values can stand only once. Results filed as inconclusive are left out. A structure can be active in one record and inactive in another. Calls of active or inactive are those of the source. How the source made its calls: active means hit-call score of the fitted dose curve at least 0.9, where 1 is the maximum; inconclusive means response in the unintended direction; inactive means score below 0.9."}
{"test": "TOX21_p53_BLA_p5_viability: Viability Assessment in the Tox21 HCT-116 p53 Agonism Beta-lactamase Assay, Phase 5 (AID 2283600)", "description": "TOX21_p53_BLA_p5 is a cell-based, single-readout assay that uses HCT116, a human intestinal cell line, […] in a 1536-well plate.TOX21_p53_BLA_p5_viability is an assay readout measuring cellular ATP content and detected with CellTiter-Glo Luciferase-coupled ATP quantitation.TOX21_p53_BLA_p5_viability used a type of viability reporter where loss-of-signal activity can be used to understand changes in the cell viability. Furthermore, this assay endpoint can be referred to as a secondary readout, because this assay has produced multiple assay endpoints where this one serves a viability function. To generalize the intended target to other relatable targets, this assay endpoint is annotated to the cell cycle intended target family, where the subfamily is cytotoxicity.\nThawing Method: Place 14 mL of pre-warmed thaw medium into a 15 mL of conical tub. Remove the vial of cells to be thawed from liquid nitrogen and thaw rapidly by placing at 37C in a water bath with gentle agitation for 1-2 minutes. Decontaminate the vial by wiping with 70% ethanol before opening in a biological safety cabinet. Transfer the vial contents drop-wise into 14 mL of thaw medium in a sterile 15-mL conical tub. Centrifuge cells at 900 rpm for 4 minutes and resuspend in thaw medium. Transfer contents to the T75 tissue culture flask containing Thaw Medium and place flask in a humidified 37C/5% CO2 incubator. Switch to growth medium at first passage.Propagation Method: Aspirate medium, rinse once in DPBS, add 0.25% Trypsin/EDTA and swirl to coat the cell evenly. Add an equal volume of Growth Medium to inactivate Trypsin after 2-3 minutes incubation at 37C. Centrifuge cells at 900 rpm for 4 minutes and resuspend in growth medium. Cell should be passage or fed at least twice a week.Assay Protocol: Harvest cells from culture in growth medium and resuspend in assay medium. 2.2 Dispense 4000 cells/5 uL/well into 1536-well black/clear bottom plates using a Multidrop dispenser. After the cells were incubated at 37C for 5 hours, 23 nL of compounds dissolved in DMSO were transferred to the assay plate by a PinTool resulting in a 217-fold dilution. Incubate the plates for 16 hours at 37C, 5% CO2. Add 1 uL of 6X LiveBLAzer FRET B/G (CCF4-AM) Substrate Mixture to each well using a BioRAPTR dispenser and incubate the plates at room temperature for 2 hours. Measure fluorescence intensity at 460 and 530 nm emission and 405 nm excitation by an Envision detector. Data is expressed as the ratio of 460nm/530nm emissions. Add 4 uL of Cell-titer Glo to each well using BioRAPTR and incubate the plates at room temperature for […]. For cell viability readout that measures cytotoxicity, 4 ul/well of CellTiter-Glo reagent was added into the assay plates using a Flying Reagent Dispenser. After 30 min incubation at room temperature, the luminescence intensity in the plates was measured using a ViewLux plate reader."}
{"smiles": "CN(C)c1ccc(C(=O)c2ccc(N(C)C)cc2)cc1", "outcome": "inactive"}
{"smiles": "Cc1cccc(N)c1N", "outcome": "inactive"}
{"smiles": "c1ccc(C2CO2)cc1", "note": "(stereo not given)", "outcome": "inactive"}
{"smiles": "Clc1ccc(Cl)c(Cl)c1", "outcome": "inactive"}
{"smiles": "Nc1cc(Cl)cc(C(=O)O)c1Cl", "outcome": "inactive"}
{"smiles": "Oc1ccccc1Cl", "outcome": "inactive"}
{"smiles": "Clc1ccc(C(c2ccc(Cl)cc2)C(Cl)(Cl)Cl)cc1", "AC50": "68.3 µM (active) and 31.9 µM (active)", "outcome": "inactive"}
{"smiles": "Cc1ccc([N+](=O)[O-])cc1", "outcome": "inactive"}
{"smiles": "OCCCBr", "outcome": "inactive"}
{"smiles": "N#CC(Br)(Br)C(N)=O", "outcome": "inactive"}
{"smiles": "ClC1=C(Cl)C2(Cl)C3C(Cl)C=CC3C1(Cl)C2(Cl)Cl", "note": "(stereo not given)", "AC50": "75 µM (active)", "outcome": "inactive"}
{"smiles": "Nc1ccc(N=Nc2ccccc2)cc1", "outcome": "inactive"}
{"smiles": "CCN(CC)CCO", "outcome": "inactive"}
{"smiles": "C=CCc1ccc2c(c1)OCO2", "outcome": "inactive"}
{"smiles": "Oc1ccc2ccc3cccc4ccc1c2c34", "outcome": "inactive"}
{"smiles": "CC(C)(C)OOC(C)(C)CCC(C)(C)OOC(C)(C)C", "outcome": "inactive"}
{"smiles": "CC(C)(C)OOC(=O)c1ccccc1", "outcome": "inactive"}
{"smiles": "Nc1ccc(Cl)cc1N", "outcome": "inactive"}
{"smiles": "ClCCOCCCl", "outcome": "inactive"}
{"smiles": "Cc1ccc(N=C=O)cc1N=C=O", "outcome": "inactive"}
{"smiles": "O=C(Oc1ccc(Br)cc1)N1CCN2CCC1CC2", "outcome": "inactive"}
{"smiles": "CN(C)C(=O)Nc1ccc(Cl)cc1", "outcome": "inactive"}
{"smiles": "C[N+](C)(C)CC1CO1", "note": "(stereo not given)", "outcome": "inactive"}
{"smiles": "c1ccc2c(c1)oc1ccccc12", "outcome": "inactive"}
{"smiles": "CCC[CH2][Sn]([Cl])([CH2]CCC)[CH2]CCC", "AC50": "1.52 µM (active)"}
{"smiles": "ClC1=C(Cl)[C@]2(Cl)[C@H]3[C@H]([C@@H]4C=C[C@H]3C4)[C@@]1(Cl)C2(Cl)Cl", "outcome": "inactive"}
{"smiles": "C1=Cc2cccc3cccc1c23", "outcome": "inactive"}
{"smiles": "O=C1CCCO1", "outcome": "inactive"}
{"smiles": "Nc1ccc([N+](=O)[O-])cc1", "outcome": "inactive"}
{"smiles": "CCCCOC(=O)c1ccccc1C(=O)OCc1ccccc1", "outcome": "inactive"}
{"smiles": "COP(=S)(OC)SCN1C(=O)c2ccccc2C1=O", "outcome": "inactive"}
{"smiles": "CCN(CC)N=O", "outcome": "inactive"}
{"smiles": "Nc1ccc(Cc2ccc(N)cc2)cc1", "outcome": "inactive"}
{"smiles": "CC(C)(OOC(C)(C)c1ccccc1)c1ccccc1", "outcome": "inactive"}
{"smiles": "COC(=O)c1ccccc1N", "outcome": "inactive"}
{"smiles": "CC(C)(C)C(O)(CCc1ccc(Cl)cc1)Cn1cncn1", "note": "(stereo not given)", "outcome": "inactive"}
{"smiles": "CCCCCCCCOC(=O)c1ccc(C(=O)OCCCCCCCC)c(C(=O)OCCCCCCCC)c1", "outcome": "inactive"}
{"smiles": "O=P(OCCCl)(OCCCl)OCCCl", "outcome": "inactive"}
